The list is not random: actives were taken first. Their share in the collection is about 1%.
TR SRC2 fluor cs – Texas Red fluorescence interference in TRb-SRC2 counter-screen | Potency, µM (doses to about 106 µM), for inactives: at the highest dose fluorescence change, negative = quenching | 280,000 compounds, 0.29% hits | TRb/SRC2 Texas Red total fluorescence interference; active means well fitted curve in either direction with a large enough effect; inconclusive means small, poorly fitted or top-dose-only effect; further: potency means the concentration at half of the fitted maximal effect; on the % scale 0 is the no-effect control and ±100 the full control effect
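Human TRβ ligand-binding domain (0.6 uM) and Texas Red SRC2 peptide (20 nM) in Tris buffer with 1 uM T3 and 5% DMSO were incubated with pinned compound for 5 hr at ambient temperature. Total fluorescence was computed as S + 2P (555/632 nm).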
TSHR antag – blocks TSH signaling through the human TSH receptor | TSHR-expressing cells, TSH-stimulated cAMP HTRF, 2 h; hits give low values | AID 504810 | P16473 | activity change, negative = inhibition, % at 11.5 µM | 330,000 compounds, 0.2% hits;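 active means activity change below a set negative limit, meaning inhibition stronger than a set level, cut at about -70% in these data; inconclusive means activity change between two set negative limits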; further: on the % scale 0 is the no-effect control and ±100 the full control effect
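Cell-based HTRF cAMP assay; TSHR cells + compound, TSH EC80 (4nM final), 2 h, 37 deg C. Lysis with anti-cAMP cryptate and cAMP-d2, 30 min RT, read 665/620 nm.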
TRb-SRC2 inh – disrupts binding of human TR beta to SRC2 | P10828 | TRbeta-SRC2 peptide binding, fluorescence polarization; receptor liganded with 1 µM T3 | Potency, µM (series often up to 106 µM), for inactives: at the highest dose activity change, negative = inhibition, usual class: inhibitors | 280,000 compounds, 0.065% hits | AID 1469;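 further: potency means the concentration at half of the fitted maximal effect; plate controls were bound peptide for no effect and peptide without receptor for full effect; nearly all actives have a fitted effect of over 50% in size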
Target sequence (P10828 whole entry, looked up): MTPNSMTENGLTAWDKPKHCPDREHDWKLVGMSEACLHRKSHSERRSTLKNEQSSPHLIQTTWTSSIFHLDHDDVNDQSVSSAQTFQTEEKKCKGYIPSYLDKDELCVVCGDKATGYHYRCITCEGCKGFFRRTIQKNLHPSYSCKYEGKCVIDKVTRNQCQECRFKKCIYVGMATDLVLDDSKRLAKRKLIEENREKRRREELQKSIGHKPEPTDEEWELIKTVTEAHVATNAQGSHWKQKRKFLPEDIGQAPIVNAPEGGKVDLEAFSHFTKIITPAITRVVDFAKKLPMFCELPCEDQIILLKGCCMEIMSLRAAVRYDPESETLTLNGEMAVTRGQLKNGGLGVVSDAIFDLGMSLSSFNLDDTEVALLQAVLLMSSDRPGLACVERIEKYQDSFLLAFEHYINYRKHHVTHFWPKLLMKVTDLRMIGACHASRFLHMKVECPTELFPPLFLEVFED
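Human TRb ligand-binding domain (0.6 uM) is mixed with 20 nM Texas Red SRC2 peptide and 1 uM T3; after compound addition and 5 hr at ambient temperature, polarization is measured and normalized to unbound and bound controls.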
NPSR antagonist – neuropeptide S receptor (human) antagonism, cAMP | CHO-NPSR cells, cAMP TR-FRET, antagonist mode | Potency, µM (titrated, usually from 38.3 µM), inactives show top-dose activity change, negative = inhibition, actives largely listed as inhibitors | 220,000 compounds, 1% hits; further: potency means the concentration at half of the fitted maximal effect; on the % scale 0 is the no-effect control and ±100 the full control effect; nearly all actives have a fitted effect of over 50% in size
TCR activator – activators of T cell receptors; 330,000 tested, under 10 active; Potency, µM (doses to about 9.22 µM), for inactives: at the top dose activation of IL-2 secretion, hits mostly activators; primary human leukocytes, anti-CD3, IL-2 HTRF, 48 h; further: % of control where 0% means no effect
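TCR engagement came from a-CD3 beads alone, with compounds added to primary human leukocytes for 48 hr. Secreted IL-2 bridged europium cryptate- and d2-labelled anti-IL-2 antibodies, giving FRET emission at 665nm after 320nm excitation.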
FBPA coupling cs – counter-screen for Giardia aldolase inhibitors: coupling enzyme system. coupling enzyme system counterscreen, AmpLite Red fluorescence. activity change, negative = inhibition, % at 58.2 µM, hits read low. 290,000 compounds, 0.67% hits. AID 2472; in the data active means activity change below about -30%; further: on the % scale 0 is the no-effect control and ±100 the full control effect
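Activity here indicates interference with the coupling reaction, not aldolase inhibition. Compounds at 57.5 uM final met coupling enzymes for 10 min at RT; substrate and AmpLite Red detection followed, with a 525/598 nm fluorescence read after 20 min.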
Starred values were filed as active, the others as inactive; [ ] = dose if it differs, or a comment. Unless noted, the call rests on the fitted dose curve; in most records, active means well fitted curve in the direction sought with a large enough effect; inconclusive means small, poorly fitted or top-dose-only effect, or another doubt; inactive means no such curve, though single readings can be large; an effect the other way counts as inactive or inconclusive.

`Cc1nn(-c2ccc(N3CCCCC3)nn2)c(C)c1CCC(=O)NCc1ccc(Cl)cc1` gave TR SRC2 fluor cs 0% and TRb-SRC2 inh 10%.
Cc1cc(C)cc(C(=O)NC(CC(N)=O)c2ccc(NCCN3CCCC3)c([N+](=O)[O-])c2)c1 (configuration not stated) was read as TSHR antag -89*, TCR activator -3% and FBPA coupling cs -1.
`NC(=O)c1ccc(N=Cc2c(O)ccc3ccccc23)cc1` gave TCR activator 3%.
C[Si]1(C)O[Si](C)(C)O[Si](C)(C)O[Si](C)(C)O[Si](C)(C)O1 was read as TR SRC2 fluor cs -2%[201 µM] and TRb-SRC2 inh -3%[201 µM].
For COc1ccc(C(=O)c2c(C(F)(F)F)oc3c2C(=O)c2ccccc2C3=O)cc1OC the results were TR SRC2 fluor cs -5%, TSHR antag 23, TRb-SRC2 inh 0%, NPSR antagonist inconclusive, TCR activator -1% and FBPA coupling cs -55*.
Screening Cc1ccc(Cn2c(CNC(=O)CCc3ccccc3)nc3cccnc32)cc1 returned TR SRC2 fluor cs -2% and TRb-SRC2 inh -4%.
Screening COc1ccc(C=Nc2cccnc2N)cc1 returned TSHR antag 4, TCR activator -6% and FBPA coupling cs 0.
CCc1ccc(S(=O)(=O)/N=C2\C=C(Nc3ccc(O)cc3)C(=O)c3ccccc32)cc1 was read as TSHR antag -19, TCR activator 4% and FBPA coupling cs -35*.
O=C1N=C(N2CCCCC2)SC1=C1CCCCC1 was read as TR SRC2 fluor cs 4%, TSHR antag -2, TRb-SRC2 inh -3%, NPSR antagonist -13%[46.1 µM], TCR activator 7% and FBPA coupling cs 1.
For Cc1ccc(NC(=O)CSc2n[nH]c(-c3ccc(F)cc3)n2)cc1F the results were TR SRC2 fluor cs -1% and TRb-SRC2 inh -2%.
Cc1ccccc1-c1n[nH]c(=S)o1 was read as TR SRC2 fluor cs -4%, TSHR antag 71, TRb-SRC2 inh -2%, NPSR antagonist inconclusive, TCR activator 6% and FBPA coupling cs 3.
Screening CCN(CC)CCNC(=O)C(=O)NCC(c1cccnc1)N1CCN(c2ccccc2)CC1 (configuration not stated) returned TR SRC2 fluor cs 89µM*[quencher] and TRb-SRC2 inh -25%.
Screening Cc1cccc(NC(=O)CSc2nc(C)c(CC(=O)c3ccc(Br)cc3)c(C)c2C#N)c1C returned TR SRC2 fluor cs 2%, TSHR antag 8, TRb-SRC2 inh -2%, NPSR antagonist 6.3µM*, TCR activator 11% and FBPA coupling cs -5.
Screening Cc1ccc(-n2nc3c(c2NC(=O)c2ccc(Br)o2)CSC3)c(C)c1 returned TR SRC2 fluor cs 1%, TSHR antag -2, TRb-SRC2 inh -1%, NPSR antagonist -26%[46.1 µM] and FBPA coupling cs -35*.
`COc1ccc(-c2c3c([nH]c(=S)c2C#N)CCC3)cc1` gave TR SRC2 fluor cs 3%, TSHR antag 12, TRb-SRC2 inh -13%, NPSR antagonist 1µM*, TCR activator -2% and FBPA coupling cs -12.
Screening COc1ccc(C2C(C(=O)/C=C/c3ccco3)=C(O)C(=O)N2CCN2CCOCC2)cc1 (configuration not stated) returned TR SRC2 fluor cs 2%, TSHR antag 1, TRb-SRC2 inh 1%, NPSR antagonist 11% and FBPA coupling cs -24.
Screening COC(=O)c1c(C)[nH]c(O)c1C=Nc1ccc(C#N)cc1 returned TR SRC2 fluor cs 1%, TSHR antag -2, TRb-SRC2 inh 4%, NPSR antagonist 23%, TCR activator -2% and FBPA coupling cs -36*.
`Cc1ccc(S(=O)(=O)/N=C2/C=C(C3C(=O)CC(C)(C)CC3=O)C(=O)c3ccccc32)cc1` gave TR SRC2 fluor cs -1%, TSHR antag 4, TRb-SRC2 inh -3%, NPSR antagonist inconclusive, TCR activator -1% and FBPA coupling cs -48*.
Screening COC(=O)CN(c1ccc(C)cc1)S(=O)(=O)c1ccc2c(c1)n(C)c(=O)c(=O)n2C returned TR SRC2 fluor cs -1%, TSHR antag -96*, TRb-SRC2 inh -9%, NPSR antagonist -3%[46.1 µM], TCR activator -2% and FBPA coupling cs 0.
For Cc1ccc(NC(=O)C(=O)NCCc2csc3nc(-c4ccccc4C)nn23)cc1Cl the results were TR SRC2 fluor cs -16% and TRb-SRC2 inh 0%.
For COc1ccc(OC)c(C2CC(=O)N3CN(c4ccccc4F)CSC3=C2C#N)c1 (configuration not stated) the results were TR SRC2 fluor cs -1%, TSHR antag -3, TRb-SRC2 inh 1%, NPSR antagonist -12%[46.1 µM], TCR activator 7% and FBPA coupling cs -84*.
For O=C1OC2(c3cc(I)c(O)c(I)c3Oc3c2cc(I)c(O)c3I)c2c(Cl)c(Cl)c(Cl)c(Cl)c21 the results were TR SRC2 fluor cs 7.1µM*[fluorescent], TRb-SRC2 inh 25µM* and FBPA coupling cs 2.
`Cc1ccc(Cl)cc1NC(=O)c1oc2ccc(S(=O)(=O)N(C)C3CCCCC3)cc2c1C` gave TR SRC2 fluor cs 0% and TRb-SRC2 inh -7%.
Screening Cc1c[nH]c2cccc(OCC(O)CNC(C)(C)C)c12 (configuration not stated) returned TR SRC2 fluor cs 1%, TSHR antag -7, TRb-SRC2 inh -23%, NPSR antagonist -21%[46.1 µM], TCR activator 3% and FBPA coupling cs -35*.
`Cc1ccc(/C=N/NC(=O)CSc2nc3ccccc3n2C)s1` gave TR SRC2 fluor cs 0%, TSHR antag -1, TRb-SRC2 inh -3%, NPSR antagonist -14%[46.1 µM], TCR activator 6% and FBPA coupling cs -32*.
For CCOC(=O)CC(NC(=O)CCc1c(C)nc2c(c1C)c(=O)n(C)c(=O)n2C)c1ccc(OCC)c(OC)c1 (configuration not stated) the results were TR SRC2 fluor cs -3% and TRb-SRC2 inh -4%.
C/C(Cn1nnc([N+](=O)[O-])n1)=N\NC(=O)c1ccncc1 was read as TR SRC2 fluor cs -1%, TSHR antag 10, TRb-SRC2 inh -10%, NPSR antagonist 20%, TCR activator -1% and FBPA coupling cs -40*.

Screening results (PubChem BioAssay)
